Assay results from PubChem BioAssay AID1159580 (chemical genetic matrix, 2015).
Out of some 5,500 compounds screened, about 2,000 (36%) were called active. About 18% were inconclusive and are not listed. Cut-off read from the data, not from the text of the source: active = normalized growth mostly below about 0.91 (no sharp cut-off); inconclusive = no clear call, values can overlap the other calls; inactive = mostly above about 0.92. This is one part of the list.

Test: chemical genetic growth profiling, strain panel (AID 1159580);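 note: tested at 20 µM; growth read once vehicle control cultures reached saturation at 30 °C; 1 = growth at the plate median or of vehicle wells; lower values mean less growth of the strain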
Conditions: growth OD
[1] = S. cerevisiae deletion strains, locus YDL101C, strain DUN1, stronger effect = lower value
[2] = S. cerevisiae deletion strains, locus YHR030C, strain SLT2, stronger effect = lower value

Measured: normalized growth

N#Cc1ccc2[nH]cc(CCN(Cc3ccccc3)Cc3ccccc3)c2c1
inactive: S. cerevisiae deletion strains, locus YAR019C, strain CDC15, stronger effect = lower value 0.989 | S. cerevisiae deletion strains, locus YBL105C, strain PKC1, stronger effect = lower value 0.991 | S. cerevisiae deletion strains, locus YBR135W, strain CKS1, stronger effect = lower value 0.99 | S. cerevisiae deletion strains, locus YBR136W, strain MEC1, stronger effect = lower value 0.984 | S. cerevisiae deletion strains, locus YBR160W, strain CDC28, stronger effect = lower value 0.989 | S. cerevisiae deletion strains, locus YDL017W, strain CDC7, stronger effect = lower value 0.99 | S. cerevisiae deletion strains, locus YDL028C, strain MPS1, stronger effect = lower value 0.977 | [1] 0.98 | S. cerevisiae deletion strains, locus YDL108W, strain KIN28, stronger effect = lower value 0.983 | S. cerevisiae deletion strains, locus YDL132W, strain cdc53, stronger effect = lower value 0.985 | S. cerevisiae deletion strains, locus YDL214C, strain PRR2, stronger effect = lower value 0.943 | S. cerevisiae deletion strains, locus YDR052C, strain DBF4, stronger effect = lower value 0.992 | S. cerevisiae deletion strains, locus YDR054C, strain cdc34, stronger effect = lower value 0.978 | S. cerevisiae deletion strains, locus YDR226W, strain ADK1, stronger effect = lower value 0.978 | S. cerevisiae deletion strains, locus YDR477W, strain SNF1, stronger effect = lower value 0.969 | S. cerevisiae deletion strains, locus YER123W, strain YCK3, stronger effect = lower value 0.918 | S. cerevisiae deletion strains, locus YER133W, strain GLC7, stronger effect = lower value 0.964 | S. cerevisiae deletion strains, locus YFL009W, strain cdc4, stronger effect = lower value 0.982 | S. cerevisiae deletion strains, locus YFL029C, strain CAK1, stronger effect = lower value 0.986 | S. cerevisiae deletion strains, locus YFR003C, strain YPI1, stronger effect = lower value 0.992 | S. cerevisiae deletion strains, locus YFR019W, strain FAB1, stronger effect = lower value 0.967 | S. cerevisiae deletion strains, locus YFR028C, strain CDC14, stronger effect = lower value 0.982 | S. cerevisiae deletion strains, locus YGR040W, strain KSS1, stronger effect = lower value 0.956 | S. cerevisiae deletion strains, locus YGR052W, strain FMP48, stronger effect = lower value 1.05 | S. cerevisiae deletion strains, locus YGR092W, strain DBF2, stronger effect = lower value 0.943 | [2] 1.13 | S. cerevisiae deletion strains, locus YHR079C, strain IRE1, stronger effect = lower value 1.07 | S. cerevisiae deletion strains, locus YHR082C, strain KSP1, stronger effect = lower value 1.05 | S. cerevisiae deletion strains, locus YHR205W, strain SCH9, stronger effect = lower value 0.962 | S. cerevisiae deletion strains, locus YIL147C, strain SLN1, stronger effect = lower value 0.987 | S. cerevisiae deletion strains, locus YJL095W, strain BCK1, stronger effect = lower value 1.07 | S. cerevisiae deletion strains, locus YJL128C, strain PBS2, stronger effect = lower value 0.953 | S. cerevisiae deletion strains, locus YJL157C, strain FAR1, stronger effect = lower value 0.954 | S. cerevisiae deletion strains, locus YJR016C, strain ILV3, stronger effect = lower value 0.991 | S. cerevisiae deletion strains, locus YJR066W, strain TOR1 (second series), stronger effect = lower value 0.926 | S. cerevisiae deletion strains, locus YJR066W, strain TOR1, stronger effect = lower value 1.07 | S. cerevisiae deletion strains, locus YKL048C, strain ELM1, stronger effect = lower value 0.964 | S. cerevisiae deletion strains, locus YKL067W, strain YNK1, stronger effect = lower value 0.969 | S. cerevisiae deletion strains, locus YKL101W, strain HSL1, stronger effect = lower value 0.954 | S. cerevisiae deletion strains, locus YKL193C, strain SDS22, stronger effect = lower value 0.987 | S. cerevisiae deletion strains, locus YKL203C, strain TOR2, stronger effect = lower value 1.04 | S. cerevisiae deletion strains, locus YLR113W, strain HOG1, stronger effect = lower value 1.01 | S. cerevisiae deletion strains, locus YLR133W, strain CKI1, stronger effect = lower value 0.98 | S. cerevisiae deletion strains, locus YLR403W, strain SFP1, stronger effect = lower value 0.962 | S. cerevisiae deletion strains, locus YML070W, strain DAK1, stronger effect = lower value 0.95 | S. cerevisiae deletion strains, locus YMR001C, strain CDC5, stronger effect = lower value 0.988 | S. cerevisiae deletion strains, locus YMR205C, strain PFK2 (second series), stronger effect = lower value 0.972 | S. cerevisiae deletion strains, locus YMR277W, strain FCP1, stronger effect = lower value 0.993 | S. cerevisiae deletion strains, locus YNL006W, strain LST8, stronger effect = lower value 0.983 | S. cerevisiae deletion strains, locus YNL020C, strain ARK1, stronger effect = lower value 0.98 | S. cerevisiae deletion strains, locus YNL161W, strain CBK1, stronger effect = lower value 0.993 | S. cerevisiae deletion strains, locus YNL183C, strain NPR1, stronger effect = lower value 1.05 | S. cerevisiae deletion strains, locus YNL207W, strain RIO2, stronger effect = lower value 0.979 | S. cerevisiae deletion strains, locus YNL222W, strain SSU72, stronger effect = lower value 0.986 | S. cerevisiae deletion strains, locus YNL307C, strain MCK1 (second series), stronger effect = lower value 0.98 | S. cerevisiae deletion strains, locus YOL078W, strain AVO1, stronger effect = lower value 0.987 | S. cerevisiae deletion strains, locus YOL136C, strain PFK27, stronger effect = lower value 0.957 | S. cerevisiae deletion strains, locus YOR061W, strain CKA2, stronger effect = lower value 0.955 | S. cerevisiae deletion strains, locus YOR119C, strain RIO1, stronger effect = lower value 1.01 | S. cerevisiae deletion strains, locus YOR231W, strain MKK1, stronger effect = lower value 1.06 | S. cerevisiae deletion strains, locus YOR329C, strain SCD5, stronger effect = lower value 0.993 | S. cerevisiae deletion strains, locus YPL031C, strain PHO85, stronger effect = lower value 0.97 | S. cerevisiae deletion strains, locus YPL153C, strain RAD53, stronger effect = lower value 0.954 | S. cerevisiae deletion strains, locus YPL204W, strain HRR25, stronger effect = lower value 0.97 | S. cerevisiae deletion strains, locus YPL209C, strain IPL1, stronger effect = lower value 0.994 | S. cerevisiae deletion strains, locus YPL256C, strain CLN2, stronger effect = lower value 1.05 | S. cerevisiae deletion strains, locus YPR025C, strain CCL1, stronger effect = lower value 0.992 | S. cerevisiae deletion strains, locus YPR106W, strain ISR1, stronger effect = lower value 0.984 | S. cerevisiae deletion strains, locus YPR111W, strain DBF20, stronger effect = lower value 0.976 | S. cerevisiae deletion strains, strain NNK1, stronger effect = lower value 0.983 | S. cerevisiae deletion strains, strain TSCII, stronger effect = lower value 0.993

N#CCS(=O)(=O)c1cccs1
inactive: S. cerevisiae deletion strains, locus YAL013W, strain DEP1, stronger effect = lower value 0.988 | S. cerevisiae deletion strains, locus YBR229C, strain ROT2, stronger effect = lower value 1 | [1] 0.983 | S. cerevisiae deletion strains, locus YDR150W, strain NUM1, stronger effect = lower value 0.94 | S. cerevisiae deletion strains, locus YEL061C, strain CIN8, stronger effect = lower value 1.01 | S. cerevisiae deletion strains, locus YGR078C, strain PAC10, stronger effect = lower value 0.979 | [2] 0.996 | S. cerevisiae deletion strains, locus YHR087W, strain rtc3, stronger effect = lower value 1 | S. cerevisiae deletion strains, locus YJR043C, strain POL32, stronger effect = lower value 0.949 | S. cerevisiae deletion strains, locus YJR075W, strain HOC1, stronger effect = lower value 0.993 | S. cerevisiae deletion strains, locus YLR039C, strain RIC1, stronger effect = lower value 1.1 | S. cerevisiae deletion strains, locus YLR058C, strain SHM2 (second series), stronger effect = lower value 1 | S. cerevisiae deletion strains, locus YLR085C, strain ARP6, stronger effect = lower value 0.999 | S. cerevisiae deletion strains, locus YLR262C, strain YPT6, stronger effect = lower value 1.12 | S. cerevisiae deletion strains, locus YML094W, strain GIM5, stronger effect = lower value 0.975 | S. cerevisiae deletion strains, locus YMR219W, strain ESC1, stronger effect = lower value 1 | S. cerevisiae deletion strains, locus YMR263W, strain SAP30, stronger effect = lower value 0.961 | S. cerevisiae deletion strains, locus YNL153C, strain GIM3, stronger effect = lower value 0.968 | S. cerevisiae deletion strains, locus YNL298W, strain CLA4 (second series), stronger effect = lower value 1 | S. cerevisiae deletion strains, locus YNL322C, strain KRE1, stronger effect = lower value 1.02 | S. cerevisiae deletion strains, locus YNR030W, strain Alg12, stronger effect = lower value 0.989 | S. cerevisiae deletion strains, locus YPL055C, strain LGE1, stronger effect = lower value 0.92 | S. cerevisiae deletion strains, locus YPL241C, strain CIN2, stronger effect = lower value 0.983 | S. cerevisiae deletion strains, locus YPR135W, strain CTF4, stronger effect = lower value 0.885 | S. cerevisiae strains, strain wild type, stronger effect = lower value 1.01
